Holding throughout (test): DAPPL (digital affinity profiling via proximity ligation, sequencing); 10 mM Tris-HCl pH 7.5, 50 mM NaCl, 1 mM DTT, 4% glycerol, room temperature, 30 min; GST-TFs on glutathione beads, 16-mer random dsDNA library, 0.1% formaldehyde crosslink after washing; high values mean tight binding
The target in test [1] is T1, FLI1 (Homo sapiens, UniProt Q01543 1-452).
T1 sequence: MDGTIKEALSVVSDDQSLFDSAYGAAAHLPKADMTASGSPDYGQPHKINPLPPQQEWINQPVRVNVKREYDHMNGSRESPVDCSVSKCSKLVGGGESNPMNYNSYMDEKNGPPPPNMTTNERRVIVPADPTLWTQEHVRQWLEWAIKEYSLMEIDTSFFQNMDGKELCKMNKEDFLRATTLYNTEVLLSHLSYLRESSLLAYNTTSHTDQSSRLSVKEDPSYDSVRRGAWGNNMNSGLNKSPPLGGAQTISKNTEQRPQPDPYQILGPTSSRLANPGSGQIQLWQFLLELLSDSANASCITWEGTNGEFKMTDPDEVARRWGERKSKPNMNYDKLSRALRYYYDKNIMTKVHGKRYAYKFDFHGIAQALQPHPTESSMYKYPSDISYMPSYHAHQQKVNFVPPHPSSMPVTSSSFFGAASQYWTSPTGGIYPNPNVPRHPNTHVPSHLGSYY
Particulars: protein: recombinant; tags: N-terminal GST; dsDNA, one strand shown. Summed up: (§1)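 Yeast served to express human transcription factors as GST fusions, which were then captured on glutathione beads and labelled with DNA barcodes. Pooled with a tag-only sample, they were incubated with 200 nmole of a 16-mer random double-stranded DNA library for 30 min at room temperature in Tris/NaCl/DTT/glycerol buffer, washed, crosslinked with 0.1% formaldehyde, ligated by proximity, amplified by PCR and sequenced. Dividing each hexamer's read frequency for a factor by its frequency for the tag-only sample gives the binding signal.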

Test [2] addresses T2, ELK1 (Homo sapiens, UniProt P19419 1-428).
T2 sequence: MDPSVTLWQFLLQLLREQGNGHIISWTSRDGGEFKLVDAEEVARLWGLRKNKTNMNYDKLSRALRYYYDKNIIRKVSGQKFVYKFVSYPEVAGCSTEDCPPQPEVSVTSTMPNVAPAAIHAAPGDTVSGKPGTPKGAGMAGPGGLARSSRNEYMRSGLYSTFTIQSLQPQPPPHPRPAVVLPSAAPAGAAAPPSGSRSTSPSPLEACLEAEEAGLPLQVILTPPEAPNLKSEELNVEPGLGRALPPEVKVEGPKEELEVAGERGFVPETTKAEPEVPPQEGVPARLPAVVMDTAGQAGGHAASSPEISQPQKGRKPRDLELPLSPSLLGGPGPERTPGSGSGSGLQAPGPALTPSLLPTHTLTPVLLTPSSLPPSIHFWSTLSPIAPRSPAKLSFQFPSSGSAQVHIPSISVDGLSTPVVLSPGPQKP
To be noted: protein: recombinant; tags: N-terminal GST; dsDNA, one strand shown. Summed up:
as §1

The target of test [3] is T3, GABPA (Homo sapiens, UniProt Q06546 1-454).
T3 sequence: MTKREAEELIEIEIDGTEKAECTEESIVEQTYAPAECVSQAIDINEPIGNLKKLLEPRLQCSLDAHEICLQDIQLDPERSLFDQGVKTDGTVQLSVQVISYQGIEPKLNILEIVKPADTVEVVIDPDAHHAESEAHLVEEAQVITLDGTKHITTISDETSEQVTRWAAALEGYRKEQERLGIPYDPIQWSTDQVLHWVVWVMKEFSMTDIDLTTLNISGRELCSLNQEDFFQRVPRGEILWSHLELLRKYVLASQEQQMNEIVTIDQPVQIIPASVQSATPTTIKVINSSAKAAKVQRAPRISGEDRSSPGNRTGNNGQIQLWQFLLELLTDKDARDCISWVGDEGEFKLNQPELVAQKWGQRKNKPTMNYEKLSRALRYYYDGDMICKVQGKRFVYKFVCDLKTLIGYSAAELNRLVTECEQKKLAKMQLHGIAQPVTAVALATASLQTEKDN
To be noted: protein: recombinant; tags: N-terminal GST; dsDNA, one strand shown. The essentials:
as §1

For test [4], the target named is T4, ERG (Homo sapiens, UniProt P11308 1-479).
T4 sequence: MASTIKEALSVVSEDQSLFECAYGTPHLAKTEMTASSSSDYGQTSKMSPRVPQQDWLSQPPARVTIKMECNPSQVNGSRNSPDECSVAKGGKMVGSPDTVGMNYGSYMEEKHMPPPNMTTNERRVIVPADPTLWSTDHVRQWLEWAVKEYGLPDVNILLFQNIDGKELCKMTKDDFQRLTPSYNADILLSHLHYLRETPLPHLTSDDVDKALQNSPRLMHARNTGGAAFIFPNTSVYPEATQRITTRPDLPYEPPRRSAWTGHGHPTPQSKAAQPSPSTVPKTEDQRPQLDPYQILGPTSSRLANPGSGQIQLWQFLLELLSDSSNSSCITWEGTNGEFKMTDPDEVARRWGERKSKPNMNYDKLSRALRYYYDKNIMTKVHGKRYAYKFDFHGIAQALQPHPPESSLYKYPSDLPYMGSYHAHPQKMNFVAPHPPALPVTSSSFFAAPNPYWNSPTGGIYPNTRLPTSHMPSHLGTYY
To be noted: protein: recombinant; tags: N-terminal GST; dsDNA, one strand shown. Summed up: as §1

Test [5] concerns the target ELF1 (Homo sapiens, UniProt P32519 1-619). To be noted: protein: recombinant; tags: N-terminal GST; dsDNA, one strand shown. The essentials:
as §1

Test [6] has as its target T5, EHF (Homo sapiens, UniProt Q9NZC4 1-300).
T5 sequence: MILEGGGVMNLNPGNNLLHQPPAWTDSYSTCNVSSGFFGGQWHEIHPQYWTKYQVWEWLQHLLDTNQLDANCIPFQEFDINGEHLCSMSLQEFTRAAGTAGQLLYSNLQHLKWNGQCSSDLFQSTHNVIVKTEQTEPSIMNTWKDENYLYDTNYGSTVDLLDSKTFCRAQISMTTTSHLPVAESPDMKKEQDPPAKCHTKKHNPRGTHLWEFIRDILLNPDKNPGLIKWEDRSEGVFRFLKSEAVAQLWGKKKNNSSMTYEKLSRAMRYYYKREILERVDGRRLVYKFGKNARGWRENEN
To be noted: protein: recombinant; tags: N-terminal GST; dsDNA, one strand shown. The essentials:
as §1

The target of test [7] is SPI1 (Homo sapiens, UniProt P17947 1-270). Particulars: protein: recombinant; tags: N-terminal GST; dsDNA, one strand shown. The essentials: as §1
The target of test [8] is SPIB (Homo sapiens, UniProt Q01892 1-262). Particulars: protein: recombinant; tags: N-terminal GST; dsDNA, one strand shown. Summed up: as §1
Test [9] concerns the target T6, ELK3 (Homo sapiens, UniProt P41970 1-407).
T6 sequence: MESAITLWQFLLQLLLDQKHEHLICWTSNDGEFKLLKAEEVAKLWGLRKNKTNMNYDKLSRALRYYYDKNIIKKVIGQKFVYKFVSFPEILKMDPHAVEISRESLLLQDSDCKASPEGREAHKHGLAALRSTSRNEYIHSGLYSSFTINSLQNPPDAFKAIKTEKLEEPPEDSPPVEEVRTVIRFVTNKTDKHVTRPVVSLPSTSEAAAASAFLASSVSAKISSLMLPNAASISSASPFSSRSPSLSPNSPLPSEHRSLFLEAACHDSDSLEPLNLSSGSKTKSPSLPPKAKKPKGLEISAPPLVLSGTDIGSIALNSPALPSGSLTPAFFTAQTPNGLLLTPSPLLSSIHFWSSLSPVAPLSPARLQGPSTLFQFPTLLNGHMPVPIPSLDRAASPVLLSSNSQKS
Particulars: protein: recombinant; tags: N-terminal GST; dsDNA, one strand shown. Summed up: as §1

Test [10] addresses T7, FEV (Homo sapiens, UniProt Q99581 1-238).
T7 sequence: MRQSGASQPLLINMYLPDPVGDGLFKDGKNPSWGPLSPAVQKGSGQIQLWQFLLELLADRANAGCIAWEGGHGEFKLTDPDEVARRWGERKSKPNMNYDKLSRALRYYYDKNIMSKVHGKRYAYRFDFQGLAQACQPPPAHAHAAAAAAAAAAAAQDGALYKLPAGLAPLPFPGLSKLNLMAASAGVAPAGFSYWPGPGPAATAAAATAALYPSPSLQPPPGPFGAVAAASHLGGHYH
To be noted: protein: recombinant; tags: N-terminal GST; dsDNA, one strand shown. The essentials:
as §1

The target of test [11] is ETV5 (Homo sapiens, UniProt P41161 1-510). Particulars: protein: recombinant; tags: N-terminal GST; dsDNA, one strand shown. Summed up: as §1
For test [12], the target named is HSF1 (Homo sapiens, UniProt Q00613 1-529). Particulars: protein: recombinant; tags: N-terminal GST; chain copies: 3; dsDNA, one strand shown. Summed up:
as §1

For test [13], the target named is T8, SPIC (Homo sapiens, UniProt Q8N5J4 1-248).
T8 sequence: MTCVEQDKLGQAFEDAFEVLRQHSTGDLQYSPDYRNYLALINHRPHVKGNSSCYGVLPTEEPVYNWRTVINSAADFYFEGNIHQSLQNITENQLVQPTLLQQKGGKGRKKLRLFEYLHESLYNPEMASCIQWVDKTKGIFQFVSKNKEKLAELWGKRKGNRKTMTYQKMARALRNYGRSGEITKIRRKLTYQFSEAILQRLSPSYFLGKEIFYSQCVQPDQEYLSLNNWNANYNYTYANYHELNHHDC
Particulars: protein: recombinant; tags: N-terminal GST; dsDNA, one strand shown. The essentials: as §1

Test [14] concerns the target ELF4 (Homo sapiens, UniProt Q99607 1-663). To be noted: protein: recombinant; tags: N-terminal GST; dsDNA, one strand shown. The essentials: as §1
Test [15] has as its target T9, ELK4 (Homo sapiens, UniProt P28324-2 1-405).
T9 sequence: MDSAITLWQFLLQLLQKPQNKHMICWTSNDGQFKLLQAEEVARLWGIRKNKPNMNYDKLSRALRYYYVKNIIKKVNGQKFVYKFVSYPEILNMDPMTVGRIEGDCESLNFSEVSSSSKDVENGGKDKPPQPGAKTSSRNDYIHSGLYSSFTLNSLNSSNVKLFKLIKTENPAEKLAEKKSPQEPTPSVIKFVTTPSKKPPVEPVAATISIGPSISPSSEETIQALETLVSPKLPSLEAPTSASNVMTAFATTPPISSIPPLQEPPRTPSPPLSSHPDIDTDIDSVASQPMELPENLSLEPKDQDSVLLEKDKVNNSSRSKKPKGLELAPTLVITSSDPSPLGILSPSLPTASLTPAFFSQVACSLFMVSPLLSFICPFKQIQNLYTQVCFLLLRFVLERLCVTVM
Particulars: protein: recombinant; tags: N-terminal GST; dsDNA, one strand shown. The essentials: as §1

The target of test [16] is T10, ETV2 (Homo sapiens, UniProt O00321 1-342).
T10 sequence: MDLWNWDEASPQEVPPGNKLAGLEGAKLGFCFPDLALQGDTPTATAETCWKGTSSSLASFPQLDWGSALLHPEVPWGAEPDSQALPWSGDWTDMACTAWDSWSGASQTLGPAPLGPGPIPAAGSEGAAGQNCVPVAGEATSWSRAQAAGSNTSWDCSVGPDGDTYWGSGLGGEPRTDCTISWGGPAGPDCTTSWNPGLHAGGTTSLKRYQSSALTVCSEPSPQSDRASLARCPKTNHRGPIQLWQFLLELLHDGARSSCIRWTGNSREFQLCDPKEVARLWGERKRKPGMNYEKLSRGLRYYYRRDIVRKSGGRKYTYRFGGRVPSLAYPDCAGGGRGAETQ
To be noted: protein: recombinant; tags: N-terminal GST; dsDNA, one strand shown. Summed up:
as §1

Test [17] has as its target T11, ELF3 (Homo sapiens, UniProt P78545 1-371).
T11 sequence: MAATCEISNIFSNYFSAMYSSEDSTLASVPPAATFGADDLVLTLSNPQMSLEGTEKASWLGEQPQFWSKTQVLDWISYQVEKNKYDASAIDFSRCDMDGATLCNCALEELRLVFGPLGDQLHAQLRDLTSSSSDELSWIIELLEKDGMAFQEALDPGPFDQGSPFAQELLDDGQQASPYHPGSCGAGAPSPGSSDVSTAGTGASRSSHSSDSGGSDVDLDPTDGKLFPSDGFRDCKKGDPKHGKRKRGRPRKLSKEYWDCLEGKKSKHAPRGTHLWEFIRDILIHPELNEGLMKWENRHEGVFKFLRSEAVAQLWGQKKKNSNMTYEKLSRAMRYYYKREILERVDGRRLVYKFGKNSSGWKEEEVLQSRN
Particulars: protein: recombinant; tags: N-terminal GST; dsDNA, one strand shown. The essentials:
as §1

In test [18] the target is CRX (Homo sapiens, UniProt O43186 1-299). Particulars: protein: recombinant; tags: N-terminal GST; dsDNA, one strand shown. The essentials: as §1
For test [19], the target named is ETV1 (Homo sapiens, UniProt P50549 1-477). To be noted: protein: recombinant; tags: N-terminal GST; dsDNA, one strand shown. The essentials:
as §1

Chain of HSF1 (Q00613 whole entry): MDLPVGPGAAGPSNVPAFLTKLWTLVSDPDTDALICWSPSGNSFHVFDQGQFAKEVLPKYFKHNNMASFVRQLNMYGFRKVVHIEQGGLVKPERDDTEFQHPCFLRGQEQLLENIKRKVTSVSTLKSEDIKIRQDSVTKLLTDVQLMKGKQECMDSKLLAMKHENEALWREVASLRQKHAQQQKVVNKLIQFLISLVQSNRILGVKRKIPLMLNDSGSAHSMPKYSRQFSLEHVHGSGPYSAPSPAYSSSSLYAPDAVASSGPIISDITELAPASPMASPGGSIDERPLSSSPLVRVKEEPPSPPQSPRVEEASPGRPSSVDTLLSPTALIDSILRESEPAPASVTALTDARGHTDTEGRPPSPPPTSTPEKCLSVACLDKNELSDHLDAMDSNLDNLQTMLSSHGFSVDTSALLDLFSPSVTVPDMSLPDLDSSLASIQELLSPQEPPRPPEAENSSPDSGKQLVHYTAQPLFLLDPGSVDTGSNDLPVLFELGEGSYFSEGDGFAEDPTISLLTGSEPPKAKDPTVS
Chain of ELF1 (P32519 whole entry): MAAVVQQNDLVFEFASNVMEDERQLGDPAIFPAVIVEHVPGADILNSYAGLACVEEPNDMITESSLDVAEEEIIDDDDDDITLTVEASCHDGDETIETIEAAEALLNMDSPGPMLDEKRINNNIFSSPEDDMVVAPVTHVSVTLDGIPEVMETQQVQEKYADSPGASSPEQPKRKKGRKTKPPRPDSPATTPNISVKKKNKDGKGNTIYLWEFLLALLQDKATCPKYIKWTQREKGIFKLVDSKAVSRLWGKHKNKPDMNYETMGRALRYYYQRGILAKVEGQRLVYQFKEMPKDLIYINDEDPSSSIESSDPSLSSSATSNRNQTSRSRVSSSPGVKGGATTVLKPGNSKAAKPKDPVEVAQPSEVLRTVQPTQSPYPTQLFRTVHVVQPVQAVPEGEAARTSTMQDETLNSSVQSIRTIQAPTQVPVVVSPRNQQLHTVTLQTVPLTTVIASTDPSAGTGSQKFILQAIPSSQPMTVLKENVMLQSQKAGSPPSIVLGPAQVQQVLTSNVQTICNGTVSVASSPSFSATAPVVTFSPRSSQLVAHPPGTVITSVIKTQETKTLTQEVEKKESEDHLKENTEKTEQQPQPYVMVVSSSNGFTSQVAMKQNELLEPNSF
Chain of ETV1 (P50549 whole entry): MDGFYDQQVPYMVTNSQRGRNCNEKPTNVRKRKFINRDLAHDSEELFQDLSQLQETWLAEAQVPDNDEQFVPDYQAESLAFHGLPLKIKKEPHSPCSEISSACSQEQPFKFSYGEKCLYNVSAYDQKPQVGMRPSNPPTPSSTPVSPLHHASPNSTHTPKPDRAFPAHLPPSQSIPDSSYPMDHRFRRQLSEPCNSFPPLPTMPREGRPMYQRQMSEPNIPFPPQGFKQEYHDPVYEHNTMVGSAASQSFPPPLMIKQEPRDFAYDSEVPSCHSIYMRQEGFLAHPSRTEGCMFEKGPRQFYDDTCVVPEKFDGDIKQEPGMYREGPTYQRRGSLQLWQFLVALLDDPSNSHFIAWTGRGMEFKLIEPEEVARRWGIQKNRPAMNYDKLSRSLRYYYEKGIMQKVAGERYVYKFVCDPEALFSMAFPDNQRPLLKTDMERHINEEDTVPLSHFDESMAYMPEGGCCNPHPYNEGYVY
Chain of CRX (O43186 whole entry): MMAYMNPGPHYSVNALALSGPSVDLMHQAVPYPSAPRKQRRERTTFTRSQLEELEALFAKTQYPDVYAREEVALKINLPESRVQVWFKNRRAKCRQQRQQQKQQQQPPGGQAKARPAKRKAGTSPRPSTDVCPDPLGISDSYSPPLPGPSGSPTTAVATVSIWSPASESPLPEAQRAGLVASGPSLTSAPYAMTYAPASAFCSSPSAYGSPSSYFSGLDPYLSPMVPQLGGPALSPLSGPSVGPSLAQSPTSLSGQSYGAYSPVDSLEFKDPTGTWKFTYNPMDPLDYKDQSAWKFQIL
Chain of ELF4 (Q99607 whole entry): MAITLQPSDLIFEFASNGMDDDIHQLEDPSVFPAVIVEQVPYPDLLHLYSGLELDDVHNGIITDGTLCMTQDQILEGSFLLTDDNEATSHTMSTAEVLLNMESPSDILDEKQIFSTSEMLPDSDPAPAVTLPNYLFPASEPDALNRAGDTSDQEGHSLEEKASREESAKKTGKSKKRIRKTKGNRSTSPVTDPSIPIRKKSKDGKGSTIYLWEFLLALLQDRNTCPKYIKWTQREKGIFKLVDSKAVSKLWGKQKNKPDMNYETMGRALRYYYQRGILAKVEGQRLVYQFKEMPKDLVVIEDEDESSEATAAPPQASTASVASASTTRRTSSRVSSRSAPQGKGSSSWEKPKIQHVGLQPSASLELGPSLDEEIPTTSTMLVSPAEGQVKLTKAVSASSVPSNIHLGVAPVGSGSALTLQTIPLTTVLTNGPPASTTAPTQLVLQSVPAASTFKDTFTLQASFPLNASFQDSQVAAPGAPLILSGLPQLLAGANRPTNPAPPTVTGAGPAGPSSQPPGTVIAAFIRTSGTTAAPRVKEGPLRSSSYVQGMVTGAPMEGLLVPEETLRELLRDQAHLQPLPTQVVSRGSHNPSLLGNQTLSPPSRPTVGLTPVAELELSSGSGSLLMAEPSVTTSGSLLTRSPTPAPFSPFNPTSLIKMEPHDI
Chain of ETV5 (P41161 whole entry): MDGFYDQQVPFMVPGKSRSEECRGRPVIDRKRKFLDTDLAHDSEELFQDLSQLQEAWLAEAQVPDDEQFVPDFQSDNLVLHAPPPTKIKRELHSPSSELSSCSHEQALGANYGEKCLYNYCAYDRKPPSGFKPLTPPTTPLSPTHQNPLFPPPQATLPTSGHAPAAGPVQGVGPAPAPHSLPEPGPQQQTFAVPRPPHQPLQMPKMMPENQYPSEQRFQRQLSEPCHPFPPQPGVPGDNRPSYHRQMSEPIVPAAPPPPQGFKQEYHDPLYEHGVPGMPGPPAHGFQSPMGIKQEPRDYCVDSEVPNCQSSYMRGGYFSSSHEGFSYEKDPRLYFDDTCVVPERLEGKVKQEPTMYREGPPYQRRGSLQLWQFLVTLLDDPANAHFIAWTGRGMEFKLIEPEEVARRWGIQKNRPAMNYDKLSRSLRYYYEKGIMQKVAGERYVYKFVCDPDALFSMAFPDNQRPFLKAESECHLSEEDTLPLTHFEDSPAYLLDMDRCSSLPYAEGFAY
Chain of SPIB (Q01892 whole entry): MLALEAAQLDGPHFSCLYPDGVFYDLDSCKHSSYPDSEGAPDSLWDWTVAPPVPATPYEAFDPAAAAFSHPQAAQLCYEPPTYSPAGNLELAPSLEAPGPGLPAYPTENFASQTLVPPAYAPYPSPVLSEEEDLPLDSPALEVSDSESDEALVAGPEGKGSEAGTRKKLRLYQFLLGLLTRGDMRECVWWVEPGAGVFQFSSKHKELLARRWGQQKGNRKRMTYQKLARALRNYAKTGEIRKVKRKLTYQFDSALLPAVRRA

For TTTAAT, the binding signal in test [1] is 1.4 fold enrichment (6-mer frequency, TF over GST control); in [2], 1.28 fold enrichment (6-mer frequency, TF over GST control); in [3] it was 1.29 fold enrichment (6-mer frequency, TF over GST control); in test [4], 1.27 fold enrichment (6-mer frequency, TF over GST control); in [5] it was 1.29 fold enrichment (6-mer frequency, TF over GST control); in test [6], 1.35 fold enrichment (6-mer frequency, TF over GST control). For the same sequence, the binding signal in test [7] was 1.23 fold enrichment (6-mer frequency, TF over GST control); in test [8], 1.35 fold enrichment (6-mer frequency, TF over GST control); in test [9], 1.36 fold enrichment (6-mer frequency, TF over GST control); in test [10], 1.26 fold enrichment (6-mer frequency, TF over GST control); in [11] it was 1.32 fold enrichment (6-mer frequency, TF over GST control); in test [12], 2.06 fold enrichment (6-mer frequency, TF over GST control). Further, the binding signal in [13] is 1.25 fold enrichment (6-mer frequency, TF over GST control); in test [14] it was 1.32 fold enrichment (6-mer frequency, TF over GST control); in test [15], 1.35 fold enrichment (6-mer frequency, TF over GST control); in test [16], 1.06 fold enrichment (6-mer frequency, TF over GST control); in test [17], 1.3 fold enrichment (6-mer frequency, TF over GST control); in test [18], 3.28 fold enrichment (6-mer frequency, TF over GST control). Besides, the binding signal in test [19] is 1.34 fold enrichment (6-mer frequency, TF over GST control).

The values are drawn from publication PMC7862700, “An all-to-all approach to the identification of sequence-specific readers for epigenetic DNA modifications on cytosine”.
